This is an account of results in PubChem BioAssay (Tox21).

Records with an inconclusive call do not appear. Entries that show only a call come without a potency. Active and inactive are the calls of the source. Unless noted, calls follow the shape of the full dose curve.

Sequence of KiSS-1 receptor (Homo sapiens) (Q969F8 whole entry, looked up): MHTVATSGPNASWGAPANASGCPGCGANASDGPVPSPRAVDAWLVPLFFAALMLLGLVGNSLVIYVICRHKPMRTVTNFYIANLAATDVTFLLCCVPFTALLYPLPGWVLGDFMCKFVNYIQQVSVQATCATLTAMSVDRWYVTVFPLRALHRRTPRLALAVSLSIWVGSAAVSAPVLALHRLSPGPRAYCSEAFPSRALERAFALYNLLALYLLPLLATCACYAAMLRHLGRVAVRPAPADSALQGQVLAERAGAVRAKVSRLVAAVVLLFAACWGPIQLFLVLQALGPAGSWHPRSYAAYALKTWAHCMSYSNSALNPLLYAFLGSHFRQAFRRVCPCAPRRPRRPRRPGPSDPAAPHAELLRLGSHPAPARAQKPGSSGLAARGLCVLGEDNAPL

For the first assay, the target named is KiSS-1 receptor (Homo sapiens) (UniProt Q969F8). In words: Human kisspeptin (KISS1R) small molecule agonists, calcium flux assay in KISS1R-HEK293 cells (AID 1920064; active = well fitted activation curve with a large enough effect in the repeat runs). The conditions noted are these: KISS1R-HEK293, calcium flux fluorescence, agonist; series mostly up to 76.8 µM. In short, it runs like this:
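Kinetic calcium assay, 1 s sampling over 3 min at Ex/Em 480/540, in HEK293 cells engineered with human KISS1R; compounds delivered in DMSO after 1 h dye loading.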
Regarding `O=Cc1cccc([N+](=O)[O-])c1`, the Potency entry is “inactive”.

With `CC(COCCO)OCCO` (configuration not stated), the Potency result was “inactive”.

With `NC(=O)N[C@@H](CCC(=O)O)C(=O)O`, the Potency result is “inactive”.

In the case of `COc1ccc2cc(C=O)ccc2c1`, the Potency result is “inactive”.

`CC(O)CCCCn1c(=O)c2c(ncn2C)n(C)c1=O` (configuration not stated): the Potency result was “inactive”.

As to `NC(=O)CCCCC(N)=O`, the Potency result is “inactive”.

On to `NCC1CCCC(CN)C1` (configuration not stated), for which the Potency result is “inactive”.

Regarding `CC(=O)CC(=O)Nc1ccc2[nH]c(=O)[nH]c2c1`, the Potency result was “inactive”.

Consider `Oc1ccc(O)c2c(O)cccc12`, for which the Potency entry was “inactive”.

On to `CCCOC(C)=O`, for which the Potency entry was “inactive”.

Take `CCCCCCCCCCCC[N+](C)(C)CCCS(=O)(=O)[O-]`: the Potency result was “inactive”.

For the compound `CC(C)=C1CC[C@@H](C)CC1=O`, the Potency entry was “inactive”.

As to `O=C(O)c1ccc([N+](=O)[O-])cc1`, the Potency result was “inactive”.

In the case of `C=CCCCCCCCCC(=O)OCCCC`, the Potency entry was “inactive”.

On to `CC(=O)NCCO`, for which the Potency result was “inactive”.

Turning to `NNC(=O)c1cccc(C(=O)NN)c1`, the Potency result is “inactive”.

For `O=C(C(=O)c1ccco1)c1ccco1`, the Potency entry was “inactive”.

As for `COc1ccc(Cl)cc1C`, the Potency result was “inactive”.

As for `Nc1ncnc2c1ncn2Cc1c(F)cccc1Cl`, the Potency result is “inactive”.

As for `NC(=S)Nc1cccc2ccccc12`, the activation was 6.64% [at 6.97 µM] (inactive).

Turning to `NCCOCCN`, the Potency result was “inactive”.

On to `O=C1OC(CN2CCOCC2)CN1/N=C/c1ccc([N+](=O)[O-])o1` (configuration not stated), for which the Potency result is “inactive”.

`N[C@H]1C(O)O[C@H](CO)[C@@H](O)[C@@H]1O` (some centres not stated): the Potency entry was “inactive”.

As for `C=C(C)[C@H]1CC=C(C)CC1`, the Potency entry was “inactive”.

Turning to `CC1=CC[C@@H](C(C)(C)O)CC1`, the Potency entry was “inactive”.

In the case of `CCCCCCCCCCCCCCC(=O)O`, the Potency entry is “inactive”.

In the case of `CC(COC(=O)c1ccccc1)OC(=O)c1ccccc1` (configuration not stated), the Potency entry was “inactive”.

As for `F[Si-2](F)(F)(F)(F)F`, the Potency entry was “inactive”.

Consider `NNS(=O)(=O)c1ccc(Oc2ccc(S(=O)(=O)NN)cc2)cc1`, for which the Potency result was “inactive”.

On to `O=C(O)CONC(=O)c1ccccc1`, for which the Potency result is “inactive”.

On to `OCC1CC2CC1C1CCC(CO)C21` (configuration not stated), for which the Potency result was “inactive”.

`O=C1CCC(=O)N1`: the Potency entry was “inactive”.

On to `CCC(=O)OC/C=C(\C)CCC=C(C)C`, for which the Potency result is “inactive”.

For the compound `CC(O)CNCC(C)O` (configuration not stated), the Potency entry is “inactive”.

`OCc1ccccc1O`: the Potency entry was “inactive”.

On to `CCOC(=O)c1cccc(N)c1`, for which the Potency entry is “inactive”.

With `CNCCO`, the Potency entry was “inactive”.

As for `N#CCN(CC#N)CCN(CC#N)CC#N`, the Potency entry was “inactive”.

Take `CCCOCCOCCOCCO`: the Potency entry was “inactive”.

Test system in another assay: not listed separately
Description: G protein-coupled receptor (GPCR) small molecule agonists, calcium flux assay: HEK293 wild type cell line counter screen (AID 1920065). The conditions noted are these: HEK293 WT calcium flux, fluorescence, agonist mode; series mostly up to 57.6 µM. In outline:
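Calcium-sensitive dye, loaded 1 h at 37 C into cells cultured 18 h, reports compound-evoked calcium release as fluorescence (Ex/Em 480/540), measured over 3 min. Agonist mode; 15-point titrations, triplicate.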
As for `O=Cc1cccc([N+](=O)[O-])c1`, the Potency result was “inactive”.

Regarding `CC(COCCO)OCCO` (configuration not stated), the Potency result was “inactive”.

Consider `NC(=O)N[C@@H](CCC(=O)O)C(=O)O`, for which the Potency result was “inactive”.

As to `COc1ccc2cc(C=O)ccc2c1`, the Potency entry was “inactive”.

For `CC(O)CCCCn1c(=O)c2c(ncn2C)n(C)c1=O` (configuration not stated), the Potency result was “inactive”.

Regarding `NC(=O)CCCCC(N)=O`, the Potency result is “inactive”.

Turning to `NCC1CCCC(CN)C1` (configuration not stated), the Potency entry is “inactive”.

Take `CC(=O)CC(=O)Nc1ccc2[nH]c(=O)[nH]c2c1`: the Potency result is “inactive”.

As to `Oc1ccc(O)c2c(O)cccc12`, the Potency result was “inactive”.

In the case of `CCCOC(C)=O`, the Potency result was “inactive”.

`CCCCCCCCCCCC[N+](C)(C)CCCS(=O)(=O)[O-]`: the Potency entry is “inactive”.

Turning to `CC(C)=C1CC[C@@H](C)CC1=O`, the Potency result is “inactive”.

Regarding `O=C(O)c1ccc([N+](=O)[O-])cc1`, the Potency entry is “inactive”.

Consider `C=CCCCCCCCCC(=O)OCCCC`, for which the Potency result is “inactive”.

Take `CC(=O)NCCO`: the Potency result is “inactive”.

For `NNC(=O)c1cccc(C(=O)NN)c1`, the Potency result is “inactive”.

`O=C(C(=O)c1ccco1)c1ccco1`: the Potency entry was “inactive”.

As for `COc1ccc(Cl)cc1C`, the Potency result is “inactive”.

For the compound `Nc1ncnc2c1ncn2Cc1c(F)cccc1Cl`, the Potency result is “inactive”.

Regarding `NC(=S)Nc1cccc2ccccc12`, the activation is -0.659% [at 5.23 µM] (inactive).

`NCCOCCN`: the Potency entry is “inactive”.

Turning to `O=C1OC(CN2CCOCC2)CN1/N=C/c1ccc([N+](=O)[O-])o1` (configuration not stated), the Potency entry is “inactive”.

For `N[C@H]1C(O)O[C@H](CO)[C@@H](O)[C@@H]1O` (some centres not stated), the Potency entry was “inactive”.

For `C=C(C)[C@H]1CC=C(C)CC1`, the Potency entry was “inactive”.

As for `CC1=CC[C@@H](C(C)(C)O)CC1`, the Potency result is “inactive”.

On to `CCCCCCCCCCCCCCC(=O)O`, for which the Potency result is “inactive”.

In the case of `CC(COC(=O)c1ccccc1)OC(=O)c1ccccc1` (configuration not stated), the Potency entry is “inactive”.

As for `F[Si-2](F)(F)(F)(F)F`, the Potency entry was “inactive”.

As for `NNS(=O)(=O)c1ccc(Oc2ccc(S(=O)(=O)NN)cc2)cc1`, the Potency result is “inactive”.

Turning to `O=C(O)CONC(=O)c1ccccc1`, the Potency entry was “inactive”.

With `OCC1CC2CC1C1CCC(CO)C21` (configuration not stated), the Potency result is “inactive”.

With `O=C1CCC(=O)N1`, the Potency entry was “inactive”.

Consider `CCC(=O)OC/C=C(\C)CCC=C(C)C`, for which the Potency entry was “inactive”.

As for `CC(O)CNCC(C)O` (configuration not stated), the Potency entry is “inactive”.

Consider `OCc1ccccc1O`, for which the Potency entry is “inactive”.

`CCOC(=O)c1cccc(N)c1`: the Potency entry was “inactive”.

For `CNCCO`, the Potency result is “inactive”.

With `N#CCN(CC#N)CCN(CC#N)CC#N`, the Potency entry was “inactive”.

For `CCCOCCOCCOCCO`, the Potency entry was “inactive”.

Test system in another assay: not listed separately
Description: p53 small molecule agonists, cell-based qHTS assay with human liver microsomes (AID 1963577).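 Also: p53 response element beta-lactamase reporter cells with liver microsomes plus NADPH.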 As to conditions: HCT-116 p53RE-bla with human liver microsomes, ratio, 16 h; series mostly up to 66 µM. In short, it runs like this:
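Compounds act here after metabolic activation: human liver microsomes and NADPH, both at 0.5 mg/mL final, were co-added to p53RE-bla cells. Incubation ran 16 h at 37 C, followed by LiveBLAzer detection.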
For `O=Cc1cccc([N+](=O)[O-])c1`, the Potency entry was “inactive”.

On to `CC(COCCO)OCCO` (configuration not stated), for which the Potency result is “inactive”.

As for `NC(=O)N[C@@H](CCC(=O)O)C(=O)O`, the Potency result was “inactive”.

In the case of `COc1ccc2cc(C=O)ccc2c1`, the Potency result is “inactive”.

`CC(O)CCCCn1c(=O)c2c(ncn2C)n(C)c1=O` (configuration not stated): the Potency result is “inactive”.

Take `NC(=O)CCCCC(N)=O`: the Potency entry is “inactive”.

For `NCC1CCCC(CN)C1` (configuration not stated), the Potency result was “inactive”.

With `CC(=O)CC(=O)Nc1ccc2[nH]c(=O)[nH]c2c1`, the Potency result is “inactive”.

For `Oc1ccc(O)c2c(O)cccc12`, the Potency entry was “inactive”.

Consider `CCCOC(C)=O`, for which the Potency entry is “inactive”.

As to `CCCCCCCCCCCC[N+](C)(C)CCCS(=O)(=O)[O-]`, the Potency entry is “inactive”.

On to `CC(C)=C1CC[C@@H](C)CC1=O`, for which the Potency entry is “inactive”.

`O=C(O)c1ccc([N+](=O)[O-])cc1`: the Potency entry is “inactive”.

Take `C=CCCCCCCCCC(=O)OCCCC`: the Potency result was “inactive”.

Consider `CC(=O)NCCO`, for which the Potency result is “inactive”.

For the compound `NNC(=O)c1cccc(C(=O)NN)c1`, the Potency entry was “inactive”.

With `O=C(C(=O)c1ccco1)c1ccco1`, the Potency entry was “inactive”.

For `COc1ccc(Cl)cc1C`, the Potency entry is “inactive”.

In the case of `Nc1ncnc2c1ncn2Cc1c(F)cccc1Cl`, the Potency entry is “inactive”.

On to `NC(=S)Nc1cccc2ccccc12`, for which the activation is 6% [at 5.99 µM] (inactive).

Turning to `NCCOCCN`, the Potency result was “inactive”.

For the compound `O=C1OC(CN2CCOCC2)CN1/N=C/c1ccc([N+](=O)[O-])o1` (configuration not stated), the Potency entry was “inactive”.

For `N[C@H]1C(O)O[C@H](CO)[C@@H](O)[C@@H]1O` (some centres not stated), the Potency result was “inactive”.

Consider `C=C(C)[C@H]1CC=C(C)CC1`, for which the Potency entry was “inactive”.

On to `CC1=CC[C@@H](C(C)(C)O)CC1`, for which the Potency entry is “inactive”.

Regarding `CCCCCCCCCCCCCCC(=O)O`, the Potency entry is “inactive”.

`CC(COC(=O)c1ccccc1)OC(=O)c1ccccc1` (configuration not stated): the Potency entry is “inactive”.

Turning to `F[Si-2](F)(F)(F)(F)F`, the Potency entry is “inactive”.

`NNS(=O)(=O)c1ccc(Oc2ccc(S(=O)(=O)NN)cc2)cc1`: the Potency entry is “inactive”.

Turning to `O=C(O)CONC(=O)c1ccccc1`, the Potency entry was “inactive”.

For `OCC1CC2CC1C1CCC(CO)C21` (configuration not stated), the Potency result was “inactive”.

`O=C1CCC(=O)N1`: the Potency entry was “inactive”.

`CCC(=O)OC/C=C(\C)CCC=C(C)C`: the Potency entry is “inactive”.

Consider `CC(O)CNCC(C)O` (configuration not stated), for which the Potency result was “inactive”.

As for `OCc1ccccc1O`, the Potency entry was “inactive”.

Turning to `CCOC(=O)c1cccc(N)c1`, the Potency result was “inactive”.

`CNCCO`: the Potency entry was “inactive”.

For the compound `N#CCN(CC#N)CCN(CC#N)CC#N`, the Potency result was “inactive”.

`CCCOCCOCCOCCO`: the Potency entry is “inactive”.
